Sampled rows, rich in hits. Any-hit rate of the full collection: about 6%.
BCR signal inh: chronic active BCR signaling inhibition | Potency, µM (titrated, usually from 46.1 µM), for inactives: at the top dose activity change, negative = inhibition, actives largely listed as inhibitors | ABC-DLBCL IkBa-CBG/CBR reporter, luminescence ratio, 4 h | 340,000 tested, 0.05% active; active = well fitted inhibition curve with a large enough effect in the signal ratio, with a control signal flat, not every such curve was filed as active; inconclusive = small, poorly fitted or top-dose-only effect, or effect the other way, or a change in a side signal; the % refers to the signal ratio;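 also: potency is read from the fitted curve at half-maximal effect; plate controls were basal doxycycline-induced cells for no effect and cells given 10 µM MG132 for full effect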
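Doxycycline induced both beetle luciferases in TMD8 lymphoma cells; IKK-driven degradation limits the IkappaBalpha-fused green signal, while red luminescence normalises for cell number and nonspecific effects. Compounds tested up to 46 uM, 4 hrs.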
D1 antag: human D1 dopamine receptor antagonism; activity change, negative = inhibition, % at 10 µM; 360,000 tested, 3.2% active; P21728; AID 504652; HEK293 TREx D1 cells, calcium flux, dopamine EC80; active compounds read low; in the data active = activity change below about -30%; also: % is scaled to controls: 0 for no effect and ±100 for the full control effect
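After overnight tetracycline induction at 30 C, force-coupled D1 HEK293 cells took up a no-wash calcium dye at room temperature. Compounds were added and monitored 180 s, and the response to EC80 dopamine was then recorded.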
DRD3 agonist: D3 dopamine receptor (human) agonism; P35462; D3R DiscoveRx beta-arrestin cells, luminescence, 90 min; max activation, %; 410,000 tested, 0.58% active; AID 652048; in the data active = max activation above about 30%; also: 0% is about no effect
Target sequence (P35462 whole entry, looked up): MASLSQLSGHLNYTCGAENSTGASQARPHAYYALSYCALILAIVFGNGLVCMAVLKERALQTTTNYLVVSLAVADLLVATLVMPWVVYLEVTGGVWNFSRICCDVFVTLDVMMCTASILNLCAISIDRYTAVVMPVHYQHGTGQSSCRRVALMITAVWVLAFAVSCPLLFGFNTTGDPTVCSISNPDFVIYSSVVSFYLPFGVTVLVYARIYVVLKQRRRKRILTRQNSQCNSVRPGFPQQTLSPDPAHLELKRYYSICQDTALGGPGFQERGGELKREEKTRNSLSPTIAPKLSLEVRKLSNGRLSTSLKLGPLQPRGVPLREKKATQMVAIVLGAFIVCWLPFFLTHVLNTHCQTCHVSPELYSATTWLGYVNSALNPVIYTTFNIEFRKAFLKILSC
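Cells at 1500/well, incubated overnight, then treated with pinned compounds (dopamine as control) for 90 min at 37 degrees C. DiscoveRx reagent added for 30 - 60 minutes at room temperature; luminescence read.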
D1 PAM: enhances dopamine response at the human D1 receptor. P21728. HEK293 TREx D1 cells, calcium flux, dopamine EC20 potentiation. potentiation, % at 10 µM. 360,000 tested, 0.036% active. AID 504651; in the data active = potentiation above about 30%; also: 0% is about no effect
D3 antag: D3 dopamine receptor (human) antagonism; max response, negative = inhibition, %; AID 652054; 360,000 tested, 2.5% active; P35462; D3R cells, DiscoveRx beta-arrestin luminescence, antagonist mode; active compounds read low; in the data active = max response below about -50%; inconclusive = no clear call, values can overlap the other calls; also: % is scaled to controls: 0 for no effect and ±100 for the full control effect
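Cells expressing the human receptor were seeded at 1500 cells/well, incubated overnight at 37 degrees C in 5% CO2, then exposed to library compounds with dopamine controls for 90 minutes at 37 degrees C before luminescent detection.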
D1 ag: human D1 receptor agonism. 360,000 tested, 1% active. HEK293 T-REx D1 cells, calcium flux, agonist mode. P21728. activation, % at 2 µM. AID 504660; in the data active = activation above about 30%; also: 0% is about no effect
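Agonism was scored from calcium flux recorded over 180 s (1 read/s) after pintool compound addition, following a 10-cycle baseline. Cells were inducible force-coupled HEK293 TREx D1, plated overnight at 30 C and loaded with no-wash calcium dye.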
* = called active by the depositor; ? = inconclusive; · = no result shown; ! = not active in a repeat.

SMILES | BCR signal inh | D1 antag | DRD3 agonist | D1 PAM | D3 antag | D1 ag
N#CC(C#N)=Cc1ccc(N2CCCC2)cc1 | 0% | -27 | -14 | -11 | -19 | 37*
CC1CCC(C(C)C)C(OC(=O)Cn2c(-c3ccc(Br)cc3)[n+](C)c3ccccc32)C1 (stereo not given) | ? | -3 | -8 | -2 | -67*! | -4
Clc1ccc(CCC(Cn2ccnc2)Sc2c(Cl)cccc2Cl)cc1 (stereo not given) | ? | -54* | -28 | 6 | -18 | 46*
CCCC(C)C1(CC)C(=O)N=C(S)NC1=O (stereo not given) | · | · | 0 | · | · | ·
COC(=O)C1=C(c2ccc(F)cc2F)C[C@@H]2CC[C@H]1N2C(=O)N1CCC(O)(c2ccc(Cl)cc2)CC1 | 11% | -46* | -11 | -3 | -30 | 5
Cc1cccc(CN2CCCC(C(=O)c3ccc(C(F)(F)F)cc3)C2)n1 (stereo not given) | -8% | -9 | -12 | -3 | -5 | 3
CC[C@H](C)[C@H]1O[C@]2(C=C[C@@H]1C)C[C@@H]1C[C@@H](C/C=C(\C)[C@@H](O[C@H]3C[C@H](OC)[C@@H](O[C@H]4C[C@H](OC)[C@@H](O)[C@H](C)O4)[C@H](C)O3)[C@@H](C)/C=C/C=C3\CO[C@@H]4[C@H](O)C(C)=C[C@@H](C(=O)O1)[C@]34O)O2 | · | · | 0 | · | · | ·
CC(C1CC2CCC1C2)n1c(-c2cccs2)n[nH]c1=S (stereo not given) | ? | -15 | 1 | -3 | -20 | 3
C=C1C(O)[C@@H]2O[C@]3(CC[C@H](/C=C/C(C)[C@@H]4CC(C)=CC5(O[C@H](C[C@@](C)(O)C(=O)O)CCC5O)O4)O3)CC[C@H]2O[C@@H]1C(O)CC(C)[C@H]1OC2(CCCCO2)CCC1C (stereo not given in full) | ? | · | -70 | · | -132* | ·
Clc1ccc(C(Cn2ccnc2)OCc2csc3c(Cl)cccc23)c(Cl)c1 (stereo not given) | ? | 17 | 0 | -5 | 0 | 27
CCC1C2CC3C4N(C)c5ccccc5C45CC(C2C5O)N3[C@@H]1O (stereo not given in full) | 2% | -23 | -21 | 1 | -70* | 3
COc1cc(CC(C)N)cc(OC)c1OC (stereo not given) | · | · | 13 | · | · | ·
Cc1ccc(O)c(CN2CCN(c3ccccc3)CC2)c1 | ? | -9 | -6 | -3 | -80* | 2
CCC(=O)O[C@@](Cc1ccccc1)(c1ccccc1)[C@@H](C)CN(C)C | · | · | -25 | · | · | ·
CCOC(C(=O)OCCCN(CC)CC)(c1ccccc1)c1ccccc1 | -9% | -4 | -11 | -5 | -55* | 8
O=S(=O)(Cc1cc(N2CCOCC2)nc(-c2ccccn2)n1)c1ccccc1 | ? | -5 | 5 | 2 | -9 | 2
CNC(=S)N1CCn2cccc2C1c1cccnc1 (stereo not given) | 8% | -33* | -13 | 2 | -4 | 3
Oc1ccc2c3c1O[C@H]1[C@@H](O)C=C[C@H]4[C@@H](C2)NCC[C@@]341 | · | · | -12 | · | · | ·
COc1ccc(/C(N)=N/OC(=O)c2c(-c3ccccc3Cl)noc2C)cc1OC | ? | 16 | 27 | -6 | 37 | 2
Cc1cc(C)c(OCC(=O)Nc2cccc(NC(=O)c3ccco3)c2)c(Br)c1 | ? | -16 | 34* | -9 | 43 | 6
CSc1ccccc1C(=O)C1CCCN(Cc2ccccn2)C1 (stereo not given) | -10% | -5 | -16 | -1 | 0 | 2
Cc1ccc(O)c(CN2CCC3CCC(C3)C2)c1 (stereo not given) | · | · | 1 | · | -2 | ·
CCN1CCN(Cc2ccc(C)cc2C)CC1 | 0% | 6 | -2 | -7 | -72* | 1
CCN(CC)C(=O)c1ccc(NC(=O)c2cccc(S(=O)(=O)N3CCN(Cc4ccccc4)CC3)c2)cc1 | 5% | -32* | -9 | -7 | 9 | 5
CC[C@@H](O)C(C[C@@H](C)N(C)C)(c1ccccc1)c1ccccc1 | · | · | 7 | · | · | ·
SMILES | BCR signal inh | D1 antag | DRD3 agonist | D1 PAM | D3 antag | D1 ag
Ic1ccccc1CN[C@@H]1C2CCN(CC2)[C@@H]1C(c1ccccc1)c1ccccc1 | ? | -31* | 0 | 24 | -15 | 84*
FC(F)(F)c1ccccc1CN1CCN(Cc2ccccc2)CC1 | 18% | 1 | -24 | 2 | ? | 1
CCc1ccc2c(CN3CC=C(c4ccccc4)CC3)cc(=O)oc2c1 | ? | 8 | 12 | 4 | 3 | 0
COc1ccccc1N1CCN(Cc2ccc(Cl)cc2Cl)CC1 | -10% | -2 | -29 | 0 | -85* | 2
CCCCCCOc1ccc(CN2CCN(C)CC2)cc1 | ? | -18 | -19 | -10 | -17 | 31*
Cc1nccc(-c2cc(-c3ccc(Cl)cc3Cl)no2)n1 | ? | -14 | 6 | -5 | 15 | 1
CCOCCOC(C)=O | · | · | 13 | · | · | ·
CCN1CCN(Cc2ccc(C)cc2)CC1 | 1% | 3 | 1 | -5 | ? | 2
ClC1=C(Cl)[C@]2(Cl)[C@@H]3[C@H]4C[C@H]([C@@H]5O[C@H]45)[C@@H]3[C@@]1(Cl)C2(Cl)Cl | · | · | 3 | · | · | ·
COCC(=O)Nc1nnc(CCc2ccccc2)s1 | ? | -1 | -8 | -5 | -19 | 4
Cc1cc2c(C(C)C)c(O)c(O)c(C=O)c2c(O)c1-c1c(C)cc2c(C(C)C)c(O)c(O)c(C=O)c2c1O | ? | 3 | 13 | -5 | · | 34*!
CN1CC[C@@]23CCCC[C@@H]2[C@@H]1Cc1ccc(O)cc13 | -3% | -32* | -6 | -3 | -13 | 7
O=c1[nH]c2ccccc2n1C1CCN(Cc2ccc(-c3[nH]c4cc5ncnc5cc4nc3-c3ccccc3)cc2)CC1 | · | · | -16 | · | -96* | ·
C/C=C(\C)C(=O)OC1C(C)=C2C(C1OC(=O)CCCCC)C(C)(OC(C)=O)CC(OC(=O)CCC)C1(O)C2OC(=O)C1(C)O (stereo not given) | ? | -31* | · | -10 | · | 109*
Nc1ccc2ccc3cccc[n+]3c2c1 | 1% | -26 | -8 | 12 | -14 | 131*
CCS(=O)(=O)C(C)(C)S(=O)(=O)CC | · | · | 6 | · | · | ·
NP(=O)(OCCCc1ccccc1)c1ccccc1 (stereo not given) | 10% | 5 | 36* | 1 | -15 | 3
CN(C)C(=O)Oc1ccc(OC(=O)N(C)C)cc1 | 1% | -5 | 3 | -1 | -5 | 1
Nc1cc(N2CCNCC2)c([N+](=O)[O-])cc1Cl | -1% | -42* | -2 | -15 | -12 | 3
Cc1cccc(N2CCc3c2nc2ccccc2c3N)c1 | 0% | -32*! | -11 | -9 | ? | 6
Fc1cccc(F)c1CN1CCN(c2ccc(Cl)cc2)CC1 | ? | -2 | -12 | -4 | -16 | 1
CC12CN3CC(C)(CN(C1)C3c1cccnc1)C2=O (stereo not given) | -9% | 15 | 2 | -6 | 16 | 2
CCSc1nnc(NC(=O)c2cccn(Cc3ccc(Cl)cc3)c2=O)s1 | · | -35* | 2 | -1 | · | 0
Cn1c(O)c(C(=N)COc2ccccc2)c(=O)n(C)c1=O | 4% | · | 45* | · | -4 | ·
